Here are results for four compounds from PubChem BioAssay (EPA / NIEHS).

Experiment [1] in a line: BSK_4H_Eotaxin3: BioMAP Diversity Plus: 4H Assay for Eotaxin 3 Biomarker Activity (AID 2283000).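 Further: CCL26 protein level quantified by ELISA in parallel with SRB cytotoxicity check.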 Conditions: primary human endothelial cells (HUVEC); actives raise or lower the signal. The procedure, abridged: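 HUVEC, 24 h post-dose, ELISA for Eotaxin-3/CCL26. Gain or loss of signal fitted bidirectionally vs DMSO baseline.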
Experiment [2] addresses human Peroxisome Proliferator-activated Receptor delta (PPARd), PPARD (gene 5467) (UniProt Q03181). In words: ATG_PPARd_TRANS: Attagene TRANS-FACTORIAL HepG2 Assay for human Peroxisome Proliferator-activated Receptor delta (PPARd) (AID 2283002; active means hit-call score of the fitted dose curve at least 0.9, where 1 is the maximum). The procedure, abridged:
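Transient HepG2 transfection (multiple GAL4-UAS RTUs, chimeric receptor-Gal4); 24 h dosing; total RNA → oligo(dT) RT → PCR → 6-FAM primer extension → HpaI cut → CE. Positive direction vs DMSO.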

Read-out in experiment [3]: Intercellular Adhesion Molecule 1 (ICAM1), ICAM1 (gene 3383)
In words: BSK_3C_ICAM1: BioMAP Diversity Plus: 3C Assay for Intercellular Adhesion Molecule 1 (ICAM1) Biomarker Activity (AID 2283003). The conditions noted are these: primary human endothelial cells (HUVEC); actives raise or lower the signal. The procedure, abridged:
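Human vascular endothelial primary cells, 3C conditions, 24 h treatment. ICAM-1 by ELISA.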

Experiment [4] is described as follows: BSK_3C_Proliferation: Cell Proliferation Assessment in the BioMAP Diversity Plus: 3C Assay (AID 2283006). The conditions noted are these: primary human endothelial cells (HUVEC). The procedure, abridged:
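Proliferation of human vascular endothelial primary cells after 48 h dosing, quantified as SRB-stained protein at 560 nm relative to DMSO.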

Experiment [5] concerns the target Peroxisome proliferator-activated receptor gamma (Homo sapiens) (UniProt P37231). In words: ATG_PPARg_TRANS: Attagene TRANS-FACTORIAL HepG2 Assay for human Peroxisome Proliferator-activated Receptor-gamma (PPARg) (AID 2283007; active means hit-call score of the fitted dose curve at least 0.9, where 1 is the maximum). The procedure, abridged:
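Twenty-four hours after chemical dosing of transiently transfected HepG2 cells, isolated RNA was converted to cDNA, reporter sequences amplified and 6-FAM-labelled, then HpaI-digested and analysed by capillary electrophoresis. Signal increase against DMSO was fitted.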

The target in experiment [6] is Nuclear receptor subfamily 1 group I member 2 (Homo sapiens) (UniProt O75469). In words: ATG_PXR_TRANS: Attagene TRANS-FACTORIAL HepG2 Assay for human Pregnane X Receptor (PXR) (AID 2283008; active means hit-call score of the fitted dose curve at least 0.9, where 1 is the maximum). In short, it runs like this: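 HepG2 cells transiently transfected with GAL4-UAS reporter units and PXR-Gal4 chimera, exposed 24 h. Reporter mRNA quantified by RT-PCR, fluorescent labelling, HpaI digestion and capillary electrophoresis; gain of signal vs DMSO.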
Nuclear receptor subfamily 1 group I member 2 (Homo sapiens), sequence (O75469 whole entry, looked up, the tested form may be a part): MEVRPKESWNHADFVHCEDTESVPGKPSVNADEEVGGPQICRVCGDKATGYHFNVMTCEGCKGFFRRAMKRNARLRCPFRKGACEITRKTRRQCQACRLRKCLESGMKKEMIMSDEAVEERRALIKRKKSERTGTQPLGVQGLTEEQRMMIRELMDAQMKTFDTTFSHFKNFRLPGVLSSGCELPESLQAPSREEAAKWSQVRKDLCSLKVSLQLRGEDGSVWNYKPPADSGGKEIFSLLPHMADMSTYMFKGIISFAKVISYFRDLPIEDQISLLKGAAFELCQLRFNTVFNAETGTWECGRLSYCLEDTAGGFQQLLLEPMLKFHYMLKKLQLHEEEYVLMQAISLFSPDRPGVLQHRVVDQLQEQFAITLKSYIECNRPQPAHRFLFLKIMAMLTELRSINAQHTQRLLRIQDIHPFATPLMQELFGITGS

Experiment [7] addresses human RAR-related Orphan Receptor beta (RORb), RORB (gene 6096) (UniProt Q92753). In words: ATG_RORb_TRANS: Attagene TRANS-FACTORIAL HepG2 Assay for human RAR-related Orphan Receptor beta (RORb) (AID 2283010; active means hit-call score of the fitted dose curve at least 0.9, where 1 is the maximum). The procedure, abridged: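 In this TRANS-format test, human HepG2 cells express chimeric NR-Gal4 fusion proteins driving GAL4-UAS reporters. After 24 h dosing, reporter transcripts are measured by fluorescent RT-PCR/capillary electrophoresis, with DMSO as negative control.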

In experiment [8] the target is human RAR-related Orphan Receptor gamma (RORg), RORC (gene 6097) (UniProt P51449). In words: ATG_RORg_TRANS: Attagene TRANS-FACTORIAL HepG2 Assay for human RAR-related Orphan Receptor gamma (RORg) (AID 2283011; active means hit-call score of the fitted dose curve at least 0.9, where 1 is the maximum). In short, it runs like this: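 Readout: reporter transcript induction (RT-PCR, fluorescent primer extension, capillary electrophoresis) after 24 h compound exposure of transiently transfected HepG2 cells carrying a RORg-Gal4 chimera and GAL4-UAS reporters; DMSO served as baseline, with increasing signal fitted.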
human RAR-related Orphan Receptor gamma (RORg), RORC (gene 6097), sequence (P51449 whole entry, looked up, the tested form may be a part): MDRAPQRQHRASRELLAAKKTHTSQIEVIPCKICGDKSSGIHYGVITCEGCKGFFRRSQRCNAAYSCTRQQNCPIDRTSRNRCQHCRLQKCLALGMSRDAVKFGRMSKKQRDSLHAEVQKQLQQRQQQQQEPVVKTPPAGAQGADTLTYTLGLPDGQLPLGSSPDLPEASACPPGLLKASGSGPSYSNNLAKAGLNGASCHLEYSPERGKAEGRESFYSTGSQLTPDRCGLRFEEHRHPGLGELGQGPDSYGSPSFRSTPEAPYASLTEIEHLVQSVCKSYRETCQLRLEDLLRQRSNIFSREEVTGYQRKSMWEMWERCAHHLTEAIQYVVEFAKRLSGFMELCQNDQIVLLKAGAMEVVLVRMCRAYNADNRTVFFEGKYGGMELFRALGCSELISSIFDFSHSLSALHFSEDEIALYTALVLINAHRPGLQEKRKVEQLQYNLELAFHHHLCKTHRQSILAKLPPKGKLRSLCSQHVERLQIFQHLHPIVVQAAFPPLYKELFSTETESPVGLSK

In experiment [9] the target is human Retinoid X Receptor beta (RXRb), RXRB (gene 6257) (UniProt P28702). In words: ATG_RXRb_TRANS: Attagene TRANS-FACTORIAL HepG2 Assay for human Retinoid X Receptor beta (RXRb) (AID 2283013; active means hit-call score of the fitted dose curve at least 0.9, where 1 is the maximum). In short, it runs like this: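 Multiplexed TRANS reporter assay in HepG2; 24 h dosing; reporter mRNA by RT-PCR/CE fluorescence; gain-of-signal relative to DMSO.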
human Retinoid X Receptor beta (RXRb), RXRB (gene 6257), sequence (P28702 whole entry, looked up): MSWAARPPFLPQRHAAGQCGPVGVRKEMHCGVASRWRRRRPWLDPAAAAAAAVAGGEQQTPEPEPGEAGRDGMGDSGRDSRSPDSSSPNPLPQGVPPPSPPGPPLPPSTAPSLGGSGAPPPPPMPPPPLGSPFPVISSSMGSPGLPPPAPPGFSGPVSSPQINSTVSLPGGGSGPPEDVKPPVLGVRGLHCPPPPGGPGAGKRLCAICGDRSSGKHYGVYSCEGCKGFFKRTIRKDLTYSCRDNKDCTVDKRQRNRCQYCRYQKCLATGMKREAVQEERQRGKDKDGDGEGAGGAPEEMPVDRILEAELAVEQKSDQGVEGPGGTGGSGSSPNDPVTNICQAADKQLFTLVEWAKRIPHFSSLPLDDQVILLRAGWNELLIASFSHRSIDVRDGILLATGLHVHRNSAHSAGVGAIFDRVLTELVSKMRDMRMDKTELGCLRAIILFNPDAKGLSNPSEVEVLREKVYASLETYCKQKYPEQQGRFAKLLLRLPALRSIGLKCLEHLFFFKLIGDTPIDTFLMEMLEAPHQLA
Read-out in experiment [10]: E-selectin (Homo sapiens) (UniProt P16581)
In words: BSK_3C_Eselectin: BioMAP Diversity Plus: 3C Assay for Eselectin Biomarker Activity (AID 2283015).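 Further: cell surface E-selectin protein quantified by ELISA 24 h after dosing.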 The conditions noted are these: primary human endothelial cells (HUVEC); actives raise or lower the signal. In short, it runs like this:
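Primary human umbilical vein endothelial cells (3C system) were dosed with chemical and cell-surface E-selectin measured by ELISA 24 h later. Bidirectional curve fitting used DMSO as negative control and baseline.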

Read-out in experiment [11]: Interleukin-1 alpha (IL1a), IL1A (gene 3552)
In words: BSK_BE3C_IL1a: BioMAP Diversity Plus: BE3C Assay for Interleukin-1 alpha (IL1a) Biomarker Activity (AID 2283016). Conditions: primary human bronchial epithelial cells; actives raise or lower the signal. In short, it runs like this: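 Cultures of primary human bronchial epithelial cells receive test chemical. After 24 h, IL-1a is quantified by ELISA, while parallel wells are fixed in TCA and SRB-stained for total protein. Changes in either direction are fitted relative to DMSO.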

Read-out in experiment [12]: Monocyte Chemoattractant Protein-1 (MCP1), CCL2 (gene 6347)
In words: BSK_3C_MCP1: BioMAP Diversity Plus: 3C Assay for Monocyte Chemoattractant Protein-1 (MCP1) Biomarker Activity (AID 2283017). The conditions noted are these: primary human endothelial cells (HUVEC); actives raise or lower the signal. The procedure, abridged: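 Primary human umbilical vein endothelial cells (3C system) were exposed to test chemical for 24 h, after which MCP-1 was quantified by ELISA. Activity was fitted bidirectionally against DMSO as negative control and baseline.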

Read-out in experiment [13]: Monocyte Chemoattractant Protein-1 (MCP1), CCL2 (gene 6347)
In words: BSK_4H_MCP1: BioMAP Diversity Plus: 4H Assay for Monocyte Chemoattractant Protein-1 (MCP1) Biomarker Activity (AID 2283018). Conditions: primary human endothelial cells (HUVEC); actives raise or lower the signal. The procedure, abridged:
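Readout: MCP-1 ELISA on compound-treated HUVEC, sampled 24 h post-dosing. Baseline and negative control DMSO; bidirectional fit. Overt toxicity checked alongside by sulforhodamine B protein staining at time of biomarker measurement.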

Read-out in experiment [14]: Human Leukocyte Antigen - DR isotype (HLADR), HLA-DRA (gene 3122)
In words: BSK_3C_HLADR: BioMAP Diversity Plus: 3C Assay for Human Leukocyte Antigen - DR isotype (HLADR) Biomarker Activity (AID 2283019).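 On outcome: ELISA of cell-surface HLA-DR on HUVEC 24 h after dosing.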 The conditions noted are these: primary human endothelial cells (HUVEC); actives raise or lower the signal. In short, it runs like this:
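Primary human umbilical vein endothelial cells (3C system) were dosed with compound and cell-surface HLA-DR was quantified by ELISA at 24 h. Activity was fitted bidirectionally against DMSO as negative control and baseline.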

Read-out in experiment [15]: Interleukin-8 (IL8), CXCL8 (gene 3576)
In words: BSK_3C_IL8: BioMAP Diversity Plus: 3C Assay for Interleukin-8 (IL8) Biomarker Activity (AID 2283020). Conditions: primary human endothelial cells (HUVEC); actives raise or lower the signal. The procedure, abridged: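 Human vascular endothelial cells (umbilical vein) in the 3C system; IL-8 level detected by ELISA at 24 h post-dose, with DMSO as baseline.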

Experiment [16] deals with human Retinoic Acid Receptor beta (RARb), RARB (gene 5915) (UniProt P10826). In words: ATG_RARb_TRANS: Attagene TRANS-FACTORIAL HepG2 Assay for human Retinoic Acid Receptor beta (AID 2283004; active means hit-call score of the fitted dose curve at least 0.9, where 1 is the maximum). In short, it runs like this:
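HepG2 cells transiently transfected with multiplexed GAL4-UAS reporter units expressing chimeric NR–Gal4 fusions; 24 h compound exposure. Reporter mRNA quantified by RT-PCR, 6-FAM labelling, HpaI digestion and capillary electrophoresis; gain-of-signal fitted against DMSO baseline.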

The target of experiment [17] is Retinoic acid receptor RXR-alpha (Homo sapiens) (UniProt P19793). In words: ATG_RXRa_TRANS: Attagene TRANS-FACTORIAL HepG2 Assay for human Retinoid X Receptor alpha (RXRa) (AID 2283012; active means hit-call score of the fitted dose curve at least 0.9, where 1 is the maximum). In short, it runs like this: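 Cells (HepG2) carried transiently transfected GAL4-responsive reporter units. Following a 24 h chemical incubation, reporter mRNA induction was read via RT-PCR fragment analysis; DMSO served as negative control and baseline.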
Retinoic acid receptor RXR-alpha (Homo sapiens), sequence (P19793 whole entry, looked up, the tested form may be a part): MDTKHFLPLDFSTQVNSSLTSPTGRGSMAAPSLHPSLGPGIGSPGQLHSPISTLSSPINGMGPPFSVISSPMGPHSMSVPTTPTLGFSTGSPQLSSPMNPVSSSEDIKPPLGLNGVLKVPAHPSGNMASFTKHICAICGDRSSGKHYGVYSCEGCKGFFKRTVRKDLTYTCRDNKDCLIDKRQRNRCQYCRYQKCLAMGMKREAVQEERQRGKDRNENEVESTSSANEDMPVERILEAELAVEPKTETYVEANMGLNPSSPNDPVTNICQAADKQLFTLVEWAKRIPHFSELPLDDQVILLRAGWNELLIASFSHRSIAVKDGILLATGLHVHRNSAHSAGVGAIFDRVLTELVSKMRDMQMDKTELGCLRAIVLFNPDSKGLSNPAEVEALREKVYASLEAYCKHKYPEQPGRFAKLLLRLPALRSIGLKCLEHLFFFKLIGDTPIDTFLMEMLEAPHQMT

Experiment [18] deals with human Thyroid Receptor alpha (THRa1), THRA (gene 7067) (UniProt P10827). In words: ATG_THRa1_TRANS: Attagene TRANS-FACTORIAL HepG2 Assay for human Thyroid Receptor alpha (THRa1) (AID 2283014; active means hit-call score of the fitted dose curve at least 0.9, where 1 is the maximum). In short, it runs like this: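 HepG2 cells transiently transfected with multiplexed GAL4-UAS reporter units for exogenous chimeric THRa1-Gal4; reporter mRNA measured 24 h after dosing by RT-PCR, 6-FAM labelling, HpaI digestion and capillary electrophoresis. Gain-of-signal fitted versus DMSO baseline.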
human Thyroid Receptor alpha (THRa1), THRA (gene 7067), sequence (P10827 whole entry, looked up, the tested form may be a part): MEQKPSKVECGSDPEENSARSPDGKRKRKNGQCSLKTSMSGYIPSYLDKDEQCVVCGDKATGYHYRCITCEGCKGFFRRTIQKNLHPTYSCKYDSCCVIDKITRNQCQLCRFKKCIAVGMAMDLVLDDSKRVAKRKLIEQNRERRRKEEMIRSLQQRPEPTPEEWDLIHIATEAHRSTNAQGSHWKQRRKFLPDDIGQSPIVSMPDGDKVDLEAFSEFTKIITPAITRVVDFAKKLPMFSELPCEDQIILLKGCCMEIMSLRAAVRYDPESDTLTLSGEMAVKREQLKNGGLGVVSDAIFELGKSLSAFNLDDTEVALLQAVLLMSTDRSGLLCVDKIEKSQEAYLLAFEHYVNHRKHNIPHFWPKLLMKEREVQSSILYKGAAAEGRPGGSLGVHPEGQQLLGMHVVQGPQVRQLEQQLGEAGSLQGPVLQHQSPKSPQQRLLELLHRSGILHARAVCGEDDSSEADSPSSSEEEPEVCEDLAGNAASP

As usually defined, the AC50 is the concentration at which the activity in the assay is half-maximal.

Results filed as inconclusive are left out. The source made the active and inactive calls. How the source made its calls, unless noted: active means hit-call score of the fitted dose curve at least 0.9, where 1 is the maximum; inactive means score below 0.9.

Peroxisome proliferator-activated receptor gamma (Homo sapiens), sequence (P37231 whole entry, looked up): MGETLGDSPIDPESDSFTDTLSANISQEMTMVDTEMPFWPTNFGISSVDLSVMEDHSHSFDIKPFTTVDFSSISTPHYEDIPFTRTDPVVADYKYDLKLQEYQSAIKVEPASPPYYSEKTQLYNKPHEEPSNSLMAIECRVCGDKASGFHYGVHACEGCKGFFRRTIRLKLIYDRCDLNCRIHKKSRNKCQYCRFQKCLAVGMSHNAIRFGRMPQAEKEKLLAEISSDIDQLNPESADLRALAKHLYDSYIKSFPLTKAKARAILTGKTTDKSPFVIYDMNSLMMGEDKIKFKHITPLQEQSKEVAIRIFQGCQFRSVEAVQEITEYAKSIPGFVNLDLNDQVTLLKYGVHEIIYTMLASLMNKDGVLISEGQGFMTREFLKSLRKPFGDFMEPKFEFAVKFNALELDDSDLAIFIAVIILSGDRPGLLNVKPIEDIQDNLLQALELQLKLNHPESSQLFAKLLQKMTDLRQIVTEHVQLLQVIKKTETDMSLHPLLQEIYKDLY
E-selectin (Homo sapiens), sequence (P16581 whole entry, looked up): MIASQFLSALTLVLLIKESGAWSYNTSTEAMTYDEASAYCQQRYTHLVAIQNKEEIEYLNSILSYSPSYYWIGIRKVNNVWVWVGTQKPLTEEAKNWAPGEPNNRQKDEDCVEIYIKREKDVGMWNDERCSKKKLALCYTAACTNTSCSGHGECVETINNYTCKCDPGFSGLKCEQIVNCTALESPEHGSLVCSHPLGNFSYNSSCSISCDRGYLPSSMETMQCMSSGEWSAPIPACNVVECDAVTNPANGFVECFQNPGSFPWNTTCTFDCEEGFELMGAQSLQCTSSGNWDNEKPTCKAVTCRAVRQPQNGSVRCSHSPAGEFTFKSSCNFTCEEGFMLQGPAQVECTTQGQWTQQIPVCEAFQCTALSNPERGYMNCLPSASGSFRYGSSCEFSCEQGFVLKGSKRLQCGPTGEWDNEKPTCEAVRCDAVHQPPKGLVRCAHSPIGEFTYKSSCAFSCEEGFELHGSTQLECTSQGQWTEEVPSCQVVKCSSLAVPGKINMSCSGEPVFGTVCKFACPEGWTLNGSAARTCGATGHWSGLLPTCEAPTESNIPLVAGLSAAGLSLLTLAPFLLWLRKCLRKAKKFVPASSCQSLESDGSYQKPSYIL
human Peroxisome Proliferator-activated Receptor delta (PPARd), PPARD (gene 5467), sequence (Q03181 whole entry, looked up, the tested form may be a part): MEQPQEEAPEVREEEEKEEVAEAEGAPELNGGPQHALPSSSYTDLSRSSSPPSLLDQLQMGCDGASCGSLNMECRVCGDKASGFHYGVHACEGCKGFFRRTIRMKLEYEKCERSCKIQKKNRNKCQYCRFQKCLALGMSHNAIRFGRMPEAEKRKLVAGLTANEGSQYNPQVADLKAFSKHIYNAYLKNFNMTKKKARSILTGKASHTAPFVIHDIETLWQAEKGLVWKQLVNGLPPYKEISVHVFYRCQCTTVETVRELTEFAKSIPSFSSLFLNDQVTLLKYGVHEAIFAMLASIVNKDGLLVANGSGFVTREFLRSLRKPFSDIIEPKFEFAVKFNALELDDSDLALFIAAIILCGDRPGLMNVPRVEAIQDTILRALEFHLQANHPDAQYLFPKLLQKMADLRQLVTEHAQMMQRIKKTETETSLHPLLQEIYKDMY
human RAR-related Orphan Receptor beta (RORb), RORB (gene 6096), sequence (Q92753 whole entry, looked up, the tested form may be a part): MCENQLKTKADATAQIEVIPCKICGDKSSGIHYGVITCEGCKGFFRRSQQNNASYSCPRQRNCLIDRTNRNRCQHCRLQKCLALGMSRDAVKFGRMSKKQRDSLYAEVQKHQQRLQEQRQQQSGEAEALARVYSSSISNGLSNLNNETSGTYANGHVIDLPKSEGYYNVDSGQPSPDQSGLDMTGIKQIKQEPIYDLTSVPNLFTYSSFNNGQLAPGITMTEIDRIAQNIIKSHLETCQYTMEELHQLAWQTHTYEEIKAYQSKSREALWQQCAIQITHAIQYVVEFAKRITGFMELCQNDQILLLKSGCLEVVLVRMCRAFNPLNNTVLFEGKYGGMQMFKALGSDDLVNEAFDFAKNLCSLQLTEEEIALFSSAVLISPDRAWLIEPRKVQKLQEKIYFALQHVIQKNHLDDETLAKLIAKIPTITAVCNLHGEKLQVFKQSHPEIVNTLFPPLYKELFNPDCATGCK
human Retinoic Acid Receptor beta (RARb), RARB (gene 5915), sequence (P10826 whole entry, looked up, the tested form may be a part): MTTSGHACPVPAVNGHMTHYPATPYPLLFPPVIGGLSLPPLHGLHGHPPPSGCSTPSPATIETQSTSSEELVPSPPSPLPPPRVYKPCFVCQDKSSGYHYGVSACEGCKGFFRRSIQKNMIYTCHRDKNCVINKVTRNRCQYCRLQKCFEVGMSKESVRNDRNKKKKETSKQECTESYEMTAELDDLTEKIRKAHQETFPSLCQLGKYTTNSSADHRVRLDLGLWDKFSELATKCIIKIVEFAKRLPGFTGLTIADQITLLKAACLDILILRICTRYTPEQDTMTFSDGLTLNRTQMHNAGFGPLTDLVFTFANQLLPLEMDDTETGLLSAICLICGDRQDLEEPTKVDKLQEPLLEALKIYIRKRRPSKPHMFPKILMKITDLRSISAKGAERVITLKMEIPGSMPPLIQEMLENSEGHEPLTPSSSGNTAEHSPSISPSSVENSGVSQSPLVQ

In the case of `CCOP(=S)(OCC)Oc1ccc([N+](=O)[O-])cc1`, the result in experiment [1], in experiment [2], in experiment [3], in [4], in [7] and in experiment [8] was inactive. Moreover, the compound was classed as inactive in experiment [9], in experiment [10], in [11], in experiment [12], in experiment [14] and in experiment [15]. The concentration at half-maximal activity (AC50) in experiment [5] is 28.8 µM (active); in experiment [6], 19.9 µM (active); in experiment [13], 25.2 µM (active).

For the compound `CC(COc1ccc(Oc2ccccc2)cc1)Oc1ccccn1` (stereo not drawn), the result in experiment [1], in experiment [2], in [3], in experiment [4], in [6] and in experiment [8] was inactive. For the same compound, the outcome in experiment [10], in [11], in experiment [12], in experiment [13] and in experiment [15] was inactive. Moreover, the AC50 in [5] was 14.5 µM (active); in experiment [14] it was 21 µM (active).

`CCOP(=O)(SC(C)CC)N1CCSC1=O` (stereo not drawn): the result in [1], in [3], in experiment [16], in [4], in [5] and in experiment [6] was inactive. In addition, the result in experiment [7], in experiment [10], in experiment [11], in experiment [12], in [13] and in experiment [14] was inactive. Also, in [15], the result was inactive.

Take `Nc1c(Cl)cc([N+](=O)[O-])cc1Cl`: the result in experiment [1], in [2], in experiment [3], in experiment [16], in [4] and in [5] was inactive. For the same compound, the outcome in [6], in [8], in experiment [17], in experiment [9], in [18] and in experiment [10] was inactive. For the same compound, the result in experiment [11], in experiment [12], in [13] and in experiment [15] was inactive. In addition, the concentration at half-maximal activity (AC50) in [14] was 28.8 µM (active).
